Compounds with a hit are over-represented: about 3% of the library has one in this group of screens.
p53null 39C tox: kills p53 null cells at the nonpermissive temperature; H1299 p53-null (neo) cells, 39C, ATPlite viability, 24 h; Potency, µM (titrated, usually from 46.1 µM), inactives show at the top dose activity, negative = cell killing, most hits filed as cytotoxic; 55,000 tested, 0.97% active; AID 904;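 also: potency is read from the fitted curve at half-maximal effect; 0% = DMSO only and -100% = full killing by 100 µM tamoxifen; nearly all actives have a fitted effect of over 50% in size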
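Cells seeded at 600/well, 37C overnight. Compound added (up to 46 uM), plates shifted to 39C for 24 hr. ATPlite added, luminescence read after 20 min at room temperature.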
PMP22 txn: modulates PMP22 transcription in S16 Schwann cells; S16 Pmp22-F2sN Schwann cells, FLuc/NLuc coincidence luminescence, 24 h; Potency, µM (doses to about 57.5 µM), for the others: at the top dose activity change, negative = inhibition, usual class: inhibitors; 43,000 tested, 2% active; AID 1508649; active = clear falling dose curves in both reporters; inconclusive = both reporters move, but less clearly or upward; inactive = either reporter flat; the % is the NLuc reporter signal; also: potency is read from the fitted curve at half-maximal effect; % is scaled to controls: 0 for no effect and ±100 for the full control effect
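Rat S16 Pmp22-F2sN cells, 500-1,000/well in phenol red-free DMEM + 10% FBS, compound-treated 24 h (37C, 5% CO2). Luminescence: FLuc read, Stop&Glo added, NLuc read.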
p53null 32C kill: selectivity test: cytotoxicity in p53 null cells, permissive temperature | H1299-neo p53 null cells, ATP luminescence, 24 h, 32C | Potency, µM (series often up to 46.1 µM), for inactives: top-dose activity change, negative = cytotoxicity, usual class: cytotoxic | 55,000 tested, 0.62% active;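 also: potency is read from the fitted curve at half-maximal effect; 0% = DMSO only and -100% = full killing by 100 µM tamoxifen; nearly all actives have a fitted effect of over 55% in size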
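Luminescent ATP readout gave cell viability of p53-null H1299-neo cells after a 24 h compound exposure at the permissive 32C. Titrations ran up to 46 uM, and AC50s were fitted with the standard Hill equation.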
S16 F2sN tox: cytotoxicity in S16 Pmp22-F2sN Schwann cells | S16 Pmp22-F2sN Schwann cells (luciferase reporters placed in the Pmp22 gene) viability, CellTiter-Glo, 24 h | Potency, µM (highest dose often 57.5 µM), without a hit: at the highest dose activity change, negative = cytotoxicity, usual class: cytotoxic | 43,000 tested, 0.48% active; also: potency is read from the fitted curve at half-maximal effect; % is scaled to controls: 0 for no effect and ±100 for the full control effect; nearly all actives have a fitted effect of over 65% in size
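S16 Schwann cells carrying the Pmp22-F2sN reporter, seeded in 1536-well format, were exposed to library compounds for 24 h at 37C. Viability was read as CellTiter-Glo luminescence after 15 min at room temperature.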
SKOV3 invasion: blocks SKOV3ip1 adhesion and invasion in omental model; SKOV3ip1-GFP adhesion/invasion on 3D omental model, fluorescence; Potency, µM (titrated, usually from 45.8 µM), for inactives: at the highest dose activity change, negative = inhibition, actives largely listed as inhibitors; 46,000 tested, 0.1% active; AID 1963576;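 also: potency is read from the fitted curve at half-maximal effect; plate controls were DMSO wells for no effect and tomatine positive control wells for full effect; nearly all actives have a fitted effect of over 65% in size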
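Primary human omental fibroblast/mesothelial 3D culture pre-formed 48 h. SKOV3ip1-GFP cells added with compounds (0.36-46 umol/L), incubated 2 h RT/16 h 37 C, fixed; GFP cells quantified at 488/509 nm.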
pS6 MEF inh: mTORC1 pathway inhibition measured by phospho-rpS6 | Tsc2-/- p53-/- MEF, phospho-rpS6 immunofluorescence/PI, 24 h | Potency, µM (highest dose often 38.3 µM), for inactives: top-dose activity change, negative = inhibition, actives largely listed as inhibitors | 44,000 tested, 0.78% active;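 also: potency is read from the fitted curve at half-maximal effect; plate controls were DMSO for no effect and rapamycin for full effect; nearly all actives have a fitted effect of over 50% in size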
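Readout is phospho-S6 Alexa 488 signal normalized to PI per well, reported as % active cells with thresholds set from rapamycin (7.5 nM) and DMSO controls. Cells: Tsc2-/-, p53-/- MEFs, 24 hrs compound at 37 C; PI cell number serves as viability.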
NLuc sat counter: counter-screen for PMP22 expression modulators: NanoLuc inhibition, saturating substrate; Potency, µM (doses to about 57.5 µM), inactives show at the top dose activity change, negative = inhibition, most hits filed as inhibitors; Secreted NLuc enzyme (filtered S16 cell medium), Nano-Glo luminescence; AID 1508638; 690 tested, 4% active; shares compounds with PMP22 txn; also: potency is read from the fitted curve at half-maximal effect; % is scaled to controls: 0 for no effect and ±100 for the full control effect
NLuc Km ctr: NanoLuc inhibition at Km substrate, PMP22 artifact check; Potency, µM (top dose mostly 57.5 µM), for inactives: at the top dose activity change, negative = inhibition, usual class: inhibitors; AID 1508639; shares compounds with PMP22 txn; secreted NLuc enzyme, coelenterazine luminescence, Km conditions; 690 tested, 5% active; also: potency is read from the fitted curve at half-maximal effect; % is scaled to controls: 0 for no effect and ±100 for the full control effect
FLuc ctr PMP22: counter-screen for PMP22 expression modulators: firefly luciferase inhibition | shares compounds with PMP22 txn | purified P. pyralis FLuc, luminescence, 10 min | Potency, µM (series often up to 57.5 µM), for inactives: top-dose activity, negative = inhibition, most hits filed as inhibitors | 690 tested, under 10 active | AID 1508640; also: % of control where 0% means no effect
Target sequence (P08659 whole entry, looked up): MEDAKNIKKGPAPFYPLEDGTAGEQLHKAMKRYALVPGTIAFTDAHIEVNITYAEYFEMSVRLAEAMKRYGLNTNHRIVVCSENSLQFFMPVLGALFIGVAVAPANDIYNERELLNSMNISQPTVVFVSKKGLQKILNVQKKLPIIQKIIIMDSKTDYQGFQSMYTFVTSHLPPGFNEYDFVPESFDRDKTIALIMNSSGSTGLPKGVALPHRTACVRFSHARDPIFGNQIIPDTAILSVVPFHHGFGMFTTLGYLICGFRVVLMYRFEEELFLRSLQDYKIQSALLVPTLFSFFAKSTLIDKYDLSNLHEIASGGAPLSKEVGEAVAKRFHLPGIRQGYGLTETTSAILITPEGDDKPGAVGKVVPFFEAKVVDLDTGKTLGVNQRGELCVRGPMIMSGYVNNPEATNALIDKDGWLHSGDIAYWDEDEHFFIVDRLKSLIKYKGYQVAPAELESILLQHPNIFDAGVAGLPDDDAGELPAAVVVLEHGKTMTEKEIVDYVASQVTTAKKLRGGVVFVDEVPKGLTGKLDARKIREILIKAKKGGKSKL
S16 viab conf: S16 Schwann cell cytotoxicity, confirmatory; shares compounds with PMP22 txn; Potency, µM (top dose mostly 57.5 µM), inactives show at the top dose activity change, negative = viability loss, hits mostly cytotoxic; S16 Schwann cells viability, CellTiter-Glo ATP luminescence, 24 h; 690 tested, 7% active; also: potency is read from the fitted curve at half-maximal effect; % is scaled to controls: 0 for no effect and ±100 for the full control effect
PMP22 txn cnf: confirmation of modulators of PMP22 gene transcription in S16 cells | shares compounds with PMP22 txn | S16 Schwann cells Pmp22-F2sN, dual luciferase, 24 h | Potency, µM (titrated, usually from 57.5 µM), for inactives: at the top dose activity change, negative = inhibition, hits mostly inhibitors | 690 tested, 22% active | AID 1508646; active = clear falling dose curves in both reporters; inconclusive = both reporters move, but less clearly or upward; inactive = either reporter flat; the % is the FLuc reporter signal; also: potency is read from the fitted curve at half-maximal effect
PMP22 prot conf: rat PMP22 protein level modulation, confirmatory. shares compounds with PMP22 txn. S16 Schwann cells Pmp22-HiBiT, luminescence, 48 h. Potency, µM (titrated, usually from 27.9 µM), for inactives: at the highest dose activity change, negative = inhibition, most hits filed as inhibitors. 95 tested, under 10 active
Target sequence (P25094 whole entry, looked up): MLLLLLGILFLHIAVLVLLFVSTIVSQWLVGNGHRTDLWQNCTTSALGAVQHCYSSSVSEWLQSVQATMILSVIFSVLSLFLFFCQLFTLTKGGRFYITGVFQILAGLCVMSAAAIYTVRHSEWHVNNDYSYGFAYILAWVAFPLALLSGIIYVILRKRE
Starred values were filed as active, the others as inactive; i = inactive; ? = inconclusive; . = no result given; [ ] = another dose, or the depositor's remark. Unless noted, calls follow the shape of the dose curve; as a rule, active = well fitted curve in the direction sought with a large enough effect; inconclusive = small, poorly fitted or top-dose-only effect, or another doubt; inactive = no such curve, though single readings can be large; an effect the other way counts as inactive or inconclusive.

SMILES	p53null 39C tox	PMP22 txn	p53null 32C kill	S16 F2sN tox	SKOV3 invasion	pS6 MEF inh	NLuc sat counter	NLuc Km ctr	FLuc ctr PMP22	S16 viab conf	PMP22 txn cnf	others
COc1ccc(C[C@@H](C)[C@@H](C)Cc2ccc(OC)c(OC)c2)cc1OC	.	.	.	.	16%	.	.	.	.	.	.
CCOc1ccc(CCNc2ncnc3onc(C)c23)cc1OCC	-4%	4.7µM*	2%	-24%	7%	?	-12%	-5%	-3%	-7%	-28%
O=C(CCS(=O)(=O)c1cc(Br)cc2c1N(C(=O)C1CC1)CC2)N1CCN(c2cccc(C(F)(F)F)c2)CC1	9%	13µM*	13%	?	-27%	-4%	-3%	11%	5%	5%	-43%
O=C(NCCc1ccccc1)c1c[nH]c2ccc(S(=O)(=O)Nc3ccccc3F)cc2c1=O	-4%	?	2%	-7%	1%	-9%	-22%	-18%	-14%	-17%	-10%
Cc1ccc(CNC(=O)c2ccc(Cn3c(=O)c4ccccc4n(CC(=O)Nc4ccc(C)cc4)c3=O)cc2)cc1	-16%	?	-6%	?	11%	8%	.	.	.	.	.
Fc1ccc(Nc2c3c(nc4ccccc24)CCC3)cc1	?	14µM*	-4%	-4%	-7%	-14%	?	7%	10%	-20%	18µM*
Cc1ccc(-n2nc3c(N4CCC(C(=O)NCCc5ccccc5C)CC4)nnc(C)c3c2C)cc1	-8%	9.5µM*	-1%	?	?	-1%	-16%	-4%	-9%	24µM*	?
CCc1ccccc1NC(=O)Cn1nc(CC)n2c(cc3sccc32)c1=O	1%	-42%	-4%	5%	12%	-5%	-7%	-7%	10%	9%	?
COc1ccc(CCNc2nc3c(c(=O)n(C)c(=O)n3C)n2Cc2ccc(F)cc2)cc1OC	-7%	10µM*	5%	?	?	-18%	?	?	10%	-23%	-26%
Cc1c2cnn(CC(=O)NCc3ccccc3)c(=O)c2c(C)n1Cc1cccc(Cl)c1	?	13µM*	8%	-13%	0%	?	-12%	-1%	-4%	-10%	?
NS(=O)(=O)c1ccc(NC2=CC(=O)c3ccccc3C2=O)cc1	.	.	.	.	-12%	.	.	.	.	.	.
O=c1[nH]c(=O)n([C@H]2C[C@@H](O)[C@@H](CO)O2)cc1I	.	.	.	.	3%	.	.	.	.	.	.
COc1ccc(C(=O)c2oc3ccccc3c2NC(=O)c2ccc(F)cc2)cc1	9%	-19%	-6%	3%	i	10%	.	.	.	.	.
COc1ccc(/C=C/C(=O)Nc2ccc3nc(N4CCCCC4)cc(C)c3c2)cc1OC	-3%	?	-7%	?	?	?	.	.	.	.	.
O=C(CSc1nc2c([nH]c3ccccc32)c(=O)n1-c1ccc(Cl)cc1)NC1CCCCC1	22%	13µM*	-25%	?	7%	-1%	-4%	12%	-4%	?	17µM*
O=C(NCC1CN(c2ccc(N3CCOCC3=O)cc2)C(=O)O1)c1ccc(Cl)s1 (configuration not stated)	.	.	.	.	-14%	.	.	.	.	.	.
CCCN1CCN(CCCNC(=O)c2cc3c(Cl)nc4ccccc4c3s2)CC1	-17%	13µM*	-5%	20%	-4%	-10%	-16%	8%	-1%	?	-9%
Cc1ccccc1NC(=O)c1ccc(F)c(S(=O)(=O)N(C)C2CCCCC2)c1	-2%	5µM*	5%	-14%	-5%	0%	-17%	?	3%	-5%	-27%
Cc1ccc(NC(=O)N(Cc2cn(C)c3ccccc23)C2CCCCC2)cc1C	?	11µM*	7%	?	i	-1%	14µM*	?	?	2%	?
Cc1ccc(C)c(NC(=O)C2CCCN(S(=O)(=O)c3c(C)noc3/C=C/N(C)C)C2)c1 (configuration not stated)	23%	?	43%	3%	-17%	-26%	?	?	3%	-6%	-5%
COc1ccc(Nc2nc3c(S(=O)(=O)c4ccc(C)cc4)nnn3c3ccsc23)cc1Cl	?	9µM*	-11%	-9%	-3%	-1%	-6%	-15%	-1%	?	?
CCc1nn(CC(=O)Nc2ccc(NC(C)=O)cc2)c(=O)c2cc3sccc3n12	-15%	-9%	6%	-14%	i	1%	.	.	.	.	.
CCc1cc(C(C)=NOCc2ccc(C3CCCCC3)c(C(F)(F)F)c2)ccc1CN1CC(C(=O)O)C1	.	.	.	.	-3%	.	.	.	.	.	.
CCOc1cc(CNc2ccc(O)cc2)ccc1OCc1ccc(Cl)cc1	?	7.8µM*	2%	?	-16%	?	17µM*	19µM*	?	-5%	-40%

High-throughput results from PubChem BioAssay.
